Bioassay records from PubChem BioAssay.
RORg inh = blocks mouse ROR gamma transcriptional activity; P51450; Drosophila S2 Gal4-RORgamma UAS-luciferase reporter, 20 h; Potency, µM (highest dose often 53.6 µM), actives largely listed as inhibitors; actives 5.4% (n = 310,000); note: nearly all actives have a fitted effect of over 60% in size
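Luciferase reporter read in Schneider cells carrying Gal4-RORγ (mouse) and UAS-Photinus luciferase; cells given compound 1 h before 700 uM copper sulfate induction, then incubated 20 h at ambient temperature.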
Gal4-VP16 FLuc = Gal4-VP16 reporter inhibition counter-screen; Drosophila S2 Gal4-VP16 UAS-luciferase, luminescence, 20 h; actives 3.5% (n = 310,000); Potency, µM (titrated, usually from 53.6 µM), most hits filed as inhibitors; AID 2546;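 note: Gal4-VP16 expression switched on by copper sulfate through the metallothionein promoter; nearly all actives have a fitted effect of over 50% in size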
B2AR arrestin = beta2AR (human) beta-arrestin recruitment activity. actives 0.02% (n = 330,000). Potency, µM (highest dose often 46.1 µM), actives largely listed as activators. beta-arrestin recruitment to beta2AR, cell-based reporter; note: nearly all actives have a fitted effect of over 65% in size
Target sequence (P07550 whole entry, looked up): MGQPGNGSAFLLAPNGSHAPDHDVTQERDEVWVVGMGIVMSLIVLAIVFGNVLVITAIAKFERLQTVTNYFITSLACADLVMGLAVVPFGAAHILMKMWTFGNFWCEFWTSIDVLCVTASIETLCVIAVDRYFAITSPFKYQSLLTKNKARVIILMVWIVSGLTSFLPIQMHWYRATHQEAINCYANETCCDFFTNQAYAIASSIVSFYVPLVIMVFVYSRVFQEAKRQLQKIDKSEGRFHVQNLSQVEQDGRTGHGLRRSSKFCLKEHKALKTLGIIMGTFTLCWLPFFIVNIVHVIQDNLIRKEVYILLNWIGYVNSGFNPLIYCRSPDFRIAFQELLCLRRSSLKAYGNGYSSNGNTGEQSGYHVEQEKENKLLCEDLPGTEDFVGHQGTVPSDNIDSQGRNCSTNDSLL
TSHR antagonist = antagonists of human thyroid stimulating hormone receptor | P16473 | TSHR-expressing cells, TSH-stimulated cAMP HTRF, 2 h; stronger effect = lower value | activity change, negative = inhibition, % at 11.5 µM | actives 0.2% (n = 330,000) | AID 504810;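 active = activity change below a set negative limit, meaning inhibition stronger than a set level, cut at about -70% in these data; inconclusive = activity change between two set negative limits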
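Inhibition of cAMP made by TSHR-expressing cells under TSH stimulation (4nM final, EC80; 2 h, 37 deg C) is quantified with a one-step lysis HTRF kit, anti-cAMP cryptate versus cAMP-d2.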
ELG1 DNA repair = inhibitors of ELG1-dependent DNA repair in HEK293T cells | HEK293T ELG1-luciferase reporter, luminescence, 16 h; DNA damage induced by 5-fluorouridine | Potency, µM (doses to about 46.1 µM), actives largely listed as inhibitors | actives 2.3% (n = 330,000) | AID 504467; note: nearly all actives have a fitted effect of over 55% in size
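5-Fluorouridine DNA damage + compound/DMSO, 2,000 cells/well, 16 h, 37 °C/5% CO2. ONE-Glo, 30 min RT, luminescence. Readout = decrease in reporter signal.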
Numbers stand for hits; - = inactive; ? = inconclusive; . = no result given; [ ] = dose if it differs, or a comment. Only some compounds are listed: those with a hit (about 7.5% of all), similar ones and a draw of the others. Unless noted, calls come from the whole dose curve; as a rule, active = well fitted curve in the direction sought with a large enough effect; inconclusive = small, poorly fitted or top-dose-only effect, or another doubt; inactive = no such curve, though single readings can be large; an effect the other way counts as inactive or inconclusive.

SMILES | RORg inh | Gal4-VP16 FLuc | B2AR arrestin | TSHR antagonist | ELG1 DNA repair
O=C(NCC1CCCO1)c1cccc2c1C(=O)c1ccc(N3CCC(Cc4ccccc4)CC3)cc1S2(=O)=O (centres undefined) | . | . | - | - | 2.6µM
CC(C)(C)CC(=O)N1CCN(c2ccc(S(=O)(=O)N3CCOCC3)cc2[N+](=O)[O-])CC1 | . | . | - | - | ?
COc1ccc(C(=O)Nc2ccc(C(=O)N3CCOCC3)cc2)cc1OC | - | - | - | - | ?
O=C(c1ccccc1)c1coc2ccc(O)c(Cl)c12 | - | - | - | - | ?
Cn1ncc(S(=O)(=O)Cc2ccccc2)c(Cl)c1=O | - | - | - | - | -
Cc1nc2cncnc2n(Cc2ccccc2)c1=O | - | - | . | . | .
COc1cccc(C(=O)CC(=O)C(=O)Nc2cc(OC)ccc2OC)c1 | 11.2µM | ? | - | - | ?
CCCC[C@@H]1C[C@H]1C(NC(=O)Cc1ccccc1)c1ccc(Cl)cc1 (some centres undefined) | - | - | . | . | .
Cc1scc(C(=O)N/N=C/c2ccco2)c1C | - | - | - | - | ?
COc1ccccc1C(=O)CC(=O)C(=O)Nc1cccc([N+](=O)[O-])c1C | 7.1µM | 13µM | - | - | 18µM
CN(C)Cc1ccccc1-c1ccc2ncnc(NC3CC3)c2c1 | - | - | . | . | .
Cc1ccsc1/C=N/NC(=O)CO | - | - | - | - | ?
C=C(C)COc1ccc(-c2n[nH]c(C)c2-c2ccc(Br)cc2)c(O)c1 | 3.16µM | 4.47µM | - | - | ?
COC(=O)[C@@]1(Cc2ccc(OC)cc2)[C@H]2c3cc(C(=O)N(C)C)n(Cc4nc5ccccc5[nH]4)c3C[C@H]2CN1C(=O)c1ccccc1 | - | - | . | . | .
CCN1CCCc2cc(CN(CCN3CCOCC3)C(=S)Nc3ccc(C)cc3)ccc21 | 3.5µM | -[10 µM] | - | - | ?
CC(=O)N1[C@H](Cc2ccccc2)C=C[C@]1(C)C(=O)NCc1cc(F)cc(C(F)(F)F)c1 | - | - | . | . | .
CN(C)c1ccc(CNC(=O)[C@@]2(C)C=C[C@@H](Cc3ccccc3)N2C)cc1 | - | - | . | . | .
Cc1cc(C)c(/C([O-])=C(/C(=S)Nc2ccc(SC(F)F)cc2)[n+]2ccccc2)cc1C | 11.2µM | - | - | - | ?
Cn1cccc1/C=N/NC(=O)c1sc2cc(Cl)ccc2c1Cl | 0.71µM | 0.56µM | - | - | -
COC(=O)c1ccc(COC(=O)c2[nH]c(C)c(C(C)=O)c2C)o1 | ? | 7.9µM | - | - | ?
CC(C)CNc1nc(N)c([N+](=O)[O-])c(N2CCCCCC2)n1 | - | ? | - | - | 7.3µM
CC(C)C=O | - | - | . | . | .
CCCCn1c(NS(=O)(=O)c2ccccc2)c(S(=O)(=O)c2ccc(C)cc2)c2nc3ccccc3nc21 | - | - | - | - | 18µM
O=C(Cc1cccs1)NCCS(=O)(=O)N1CCN(c2cccc(Cl)c2)CC1 | . | . | - | - | -
CC(=O)N1CCOc2ccc(S(=O)(=O)NC[C@H]3O[C@@H](n4cnc5c(N)ncnc54)[C@H](O)[C@@H]3O)cc21 | . | . | - | - | -
SMILES | RORg inh | Gal4-VP16 FLuc | B2AR arrestin | TSHR antagonist | ELG1 DNA repair
CCc1ccc(NC(=S)Nc2cccc(OC)c2)cc1 | 7.94µM | ? | - | - | ?
CC(Oc1ccc(Cl)cc1)C(=O)Nc1ccc(S(=O)(=O)Nc2nccs2)cc1 (centres undefined) | - | - | - | - | -
COc1ccc(NC(=O)C(CC(=O)O)Cc2ccc(Cl)cc2)cc1 (centres undefined) | - | - | - | - | -
C=CCN1C(=O)c2ccc(C(=O)N(CC(C)C)c3c(N)n(CCCC)c(=O)[nH]c3=O)cc2C1=O | . | . | - | - | ?
CC(NC(=O)OCc1ccccc1)C(=O)Oc1cc2oc(=O)cc(-c3ccccc3)c2cc1Cl (centres undefined) | - | - | - | - | 21µM
CCNC(=S)N1CCN(c2cccc(C(F)(F)F)c2)CC1 | ? | - | - | - | -
COc1ccc(NC(=O)C(=O)N/N=C\c2ccc(CNC(=O)C(=O)Nc3ccc(C)c(C)c3)o2)c(OC)c1 | -[1.91 µM] | 3.2µM | - | - | -
CO[C@@H]1COC(=O)CC=C[C@@H](C)[C@@H]2C=C[C@H](O)[C@@H](COC(=O)C/C=C\[C@H]1C)O2 | -[10 µM] | -[10 µM] | . | . | .
Cc1cc(NCc2ccccn2)n2ncc(-c3ccc(Cl)cc3)c2n1 | 0.045µM | 0.63µM | - | - | ?
CCn1c(-c2ccc(OC)c(OC)c2)n[nH]c1=S | 11.2µM | - | - | - | -
COc1cccc(Cn2c(=O)c(-c3ccc(F)c(F)c3)nc3cncnc32)c1 | - | - | . | . | .
Cc1ccc(C(=O)N2CCCC(CCC(=O)N3CCN(c4ccccn4)CC3)C2)cc1C (centres undefined) | - | - | - | - | 11.6µM
CC(=O)Oc1ccccc1-c1nc(/C=C/c2ccccc2)no1 | ? | - | - | - | ?
COC(=O)[C@@H]1CC[C@H](C)[C@@H](c2ccc(C)cc2)N1C(=O)c1ccc(/C=N\O[C@@H](C)c2cn([C@H]3COC[C@H]3O)nn2)cc1 | -[10 µM] | -[10 µM] | . | . | .
Cn1nnnc1NCc1ccccc1F | 0.63µM | - | - | - | -
COc1ccc(/C=C/c2cc(-c3ccc(C)cc3)o[n+]2C)cc1 | ? | 13µM | - | - | ?
CCCn1c(C)nc2c(NCCN(C(C)C)C(C)C)nc(C)nc21 | - | - | . | . | .
Cc1nc2scc(-c3ccccc3)c2c(=O)n1/N=C/c1ccco1 | - | - | - | - | 15µM
CC1Cn2cc(C(=O)Nc3ccccc3C(F)(F)F)c(=O)c3c(Cl)ccc(c32)O1 (centres undefined) | . | . | - | - | .
Clc1cccc(-c2ccc(CNCc3ccccn3)o2)c1 | 11.2µM | ? | - | - | -
O=C1C(=O)N(CCN2CCOCC2)C(c2ccc([N+](=O)[O-])cc2)/C1=C(/O)c1ccc2c(c1)OCO2 (centres undefined) | 7.94µM | 11.2µM | - | - | ?
COc1ccc(/C=C2\N=C(SC)NC2=O)cc1 | 13µM | ? | . | . | .
CCOC(=O)C1=C(C)N(c2ccc(Cl)cc2)C(=O)NC1c1cccc([N+](=O)[O-])c1 (centres undefined) | ? | - | - | - | ?
Cc1[nH]c2ccccc2c1/C=C/c1nc2ccccc2c(=O)n1CCO | ? | - | - | - | 1.83µM
CCCn1c(Cc2ccccc2)nnc1SC(C)C(=O)NC1CC1 (centres undefined) | . | . | - | - | -
SMILES | RORg inh | Gal4-VP16 FLuc | B2AR arrestin | TSHR antagonist | ELG1 DNA repair
C=CCNC(=O)/C(C#N)=C/c1ccccc1[N+](=O)[O-] | - | ? | - | - | -
CCn1c(C(=O)N2CCCC(C(=O)NCCCc3ccccc3)C2)cc2sccc21 (centres undefined) | ? | 11µM | - | - | 21µM
CCc1ccc(NC(=S)NC2CC3CCCC(C2)N3Cc2ccccc2)cc1 (centres undefined) | 7.08µM | 4.47µM | - | - | -
COc1ccc(OC)c(CCNC(=O)Cn2nc(C)c3c(C)n(-c4ccccc4)nc3c2=O)c1 | - | - | - | - | 7.3µM
Cc1ccc(OCc2n[nH]c(=S)n2C2CCCCC2)cc1 | 1.4µM | 3.5µM | - | - | -
CCn1c(SCC(=O)NCc2ccco2)nnc1-c1ccncc1 | - | - | - | - | -
COc1ccccc1N1CCN(C(=O)c2sc3nc(-c4ccc(F)cc4)cn3c2C)CC1 | - | - | - | - | 18.4µM
C=CC[C@@](C(C)=O)(C(=O)OC)C(NC(=O)OC(C)(C)C)c1ccccc1 (some centres undefined) | - | - | . | . | .
O=C(NC(=S)N1CCCCCC1)c1cccc([N+](=O)[O-])c1 | . | . | - | - | -
